Out of some 5,500 compounds screened, about 2,000 (36%) were called active. Inconclusive results (about 18%) are left out. The list shows a part of the results. A number with no mark means an inactive call. No stated cut-off is given here; in the data, active means normalized growth mostly below about 0.91 (no sharp cut-off); inconclusive means no clear call, values can overlap the other calls; inactive means mostly above about 0.92.
Experiment: chemical genetic growth profiling, strain panel (AID 1159580);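 further: tested at 20 µM; growth read once vehicle control cultures reached saturation at 30 °C; 1 = growth at the plate median or of vehicle wells; lower values mean less growth of the strain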
Settings: growth OD

NC(=O)c1cc([N+](=O)[O-])cc([N+](=O)[O-])c1
normalized growth (S. cerevisiae deletion strains, locus YJR075W, strain HOC1, hits give low values): 1
normalized growth (S. cerevisiae deletion strains, locus YKL009W, strain mrt4, hits give low values): 0.985
normalized growth (S. cerevisiae deletion strains, locus YKL068W, hits give low values): 1
normalized growth (S. cerevisiae deletion strains, locus YKL085W, strain MDH1 (second series), hits give low values): 0.999
normalized growth (S. cerevisiae deletion strains, locus YKL085W, strain MDH1, hits give low values): 0.999
normalized growth (S. cerevisiae deletion strains, locus YKL160W, strain elf1, hits give low values): 1.01
normalized growth (S. cerevisiae deletion strains, locus YKL190W, strain CNB1, hits give low values): 1.01
normalized growth (S. cerevisiae deletion strains, locus YKR001C, strain vps1, hits give low values): 0.997
normalized growth (S. cerevisiae deletion strains, locus YKR026C, strain gcn3, hits give low values): 1.02
normalized growth (S. cerevisiae deletion strains, locus YKR091W, strain srl3, hits give low values): 1.02
normalized growth (S. cerevisiae deletion strains, locus YLL001W, strain dnm1, hits give low values): 1.06
normalized growth (S. cerevisiae deletion strains, locus YLL026W, hits give low values): 1.01
normalized growth (S. cerevisiae deletion strains, locus YLL041C, strain sdh2, hits give low values): 1
normalized growth (S. cerevisiae deletion strains, locus YLR027C, strain aat2, hits give low values): 0.989
normalized growth (S. cerevisiae deletion strains, locus YLR039C, strain RIC1, hits give low values): 1.24
normalized growth (S. cerevisiae deletion strains, locus YLR058C, strain SHM2, hits give low values): 1.01
normalized growth (S. cerevisiae deletion strains, locus YLR102C, strain apc9, hits give low values): 1
normalized growth (S. cerevisiae deletion strains, locus YLR113W, strain HOG1, hits give low values): 0.988
normalized growth (S. cerevisiae deletion strains, locus YLR221C, strain rsa3, hits give low values): 1.02
normalized growth (S. cerevisiae deletion strains, locus YLR258W, strain gsy2, hits give low values): 1
normalized growth (S. cerevisiae deletion strains, locus YLR262C, strain YPT6 (second series), hits give low values): 1.11
normalized growth (S. cerevisiae deletion strains, locus YLR262C, strain YPT6, hits give low values): 1.2
normalized growth (S. cerevisiae deletion strains, locus YLR268W, strain sec22, hits give low values): 0.963
normalized growth (S. cerevisiae deletion strains, locus YLR320W, strain mms22, hits give low values): 1.01
normalized growth (S. cerevisiae deletion strains, locus YLR330W, strain CHS5, hits give low values): 1.02
normalized growth (S. cerevisiae deletion strains, locus YLR342W, strain FKS1 (second series), hits give low values): 1.02
normalized growth (S. cerevisiae deletion strains, locus YLR342W, strain FKS1, hits give low values): 1.02
normalized growth (S. cerevisiae deletion strains, locus YLR357W, strain rsc2, hits give low values): 1
normalized growth (S. cerevisiae deletion strains, locus YLR370C, strain arc18, hits give low values): 1.02
normalized growth (S. cerevisiae deletion strains, locus YLR371W, strain rom2, hits give low values): 0.998
normalized growth (S. cerevisiae deletion strains, locus YLR384C, strain iki3, hits give low values): 1.02
normalized growth (S. cerevisiae deletion strains, locus YLR418C, strain cdc73, hits give low values): 0.861
normalized growth (S. cerevisiae deletion strains, locus YML016C, strain PPZ1, hits give low values): 1.03
normalized growth (S. cerevisiae deletion strains, locus YML032C, strain rad52, hits give low values): 0.974
normalized growth (S. cerevisiae deletion strains, locus YML120C, strain ndi1, hits give low values): 1.02
normalized growth (S. cerevisiae deletion strains, locus YML124C, strain tub3, hits give low values): 0.998
normalized growth (S. cerevisiae deletion strains, locus YMR058W, strain fet3, hits give low values): 0.955
normalized growth (S. cerevisiae deletion strains, locus YMR078C, strain ctf18, hits give low values): 0.999
normalized growth (S. cerevisiae deletion strains, locus YMR125W, strain sto1, hits give low values): 1.01
normalized growth (S. cerevisiae deletion strains, locus YMR129W, hits give low values): 1.02
normalized growth (S. cerevisiae deletion strains, locus YMR205C, strain PFK2, hits give low values): 1.04
normalized growth (S. cerevisiae deletion strains, locus YMR223W, strain ubp8, hits give low values): 0.979
normalized growth (S. cerevisiae deletion strains, locus YMR231W, strain pep5, hits give low values): 1.01
normalized growth (S. cerevisiae deletion strains, locus YMR307W, strain GAS1, hits give low values): 0.972
normalized growth (S. cerevisiae deletion strains, locus YNL067W, strain RPL9B, hits give low values): 0.999
normalized growth (S. cerevisiae deletion strains, locus YNL071W, strain lat1, hits give low values): 0.998
normalized growth (S. cerevisiae deletion strains, locus YNL128W, strain TEP1, hits give low values): 0.982
normalized growth (S. cerevisiae deletion strains, locus YNL183C, strain NPR1, hits give low values): 0.935
normalized growth (S. cerevisiae deletion strains, locus YNL209W, strain ssb2, hits give low values): 1.01
normalized growth (S. cerevisiae deletion strains, locus YNL233W, strain BNI4, hits give low values): 1.01
normalized growth (S. cerevisiae deletion strains, locus YNL248C, strain rpa49, hits give low values): 0.879 (active)
normalized growth (S. cerevisiae deletion strains, locus YNL250W, strain rad50, hits give low values): 1.01
normalized growth (S. cerevisiae deletion strains, locus YNL271C, strain bni1, hits give low values): 0.974
normalized growth (S. cerevisiae deletion strains, locus YNL298W, strain CLA4, hits give low values): 0.983
normalized growth (S. cerevisiae deletion strains, locus YNL307C, strain MCK1, hits give low values): 0.979
normalized growth (S. cerevisiae deletion strains, locus YNL322C, strain KRE1 (second series), hits give low values): 1.04
normalized growth (S. cerevisiae deletion strains, locus YNL322C, strain KRE1, hits give low values): 1.02
normalized growth (S. cerevisiae deletion strains, locus YNR049C, strain mso1, hits give low values): 1.01
normalized growth (S. cerevisiae deletion strains, locus YNR052C, strain pop2, hits give low values): 0.985
normalized growth (S. cerevisiae deletion strains, locus YOL006C, strain TOP1, hits give low values): 0.927
normalized growth (S. cerevisiae deletion strains, locus YOL012C, strain htz1): 0.763
normalized growth (S. cerevisiae deletion strains, locus YOL147C, strain pex11, hits give low values): 0.998
normalized growth (S. cerevisiae deletion strains, locus YOR001W, strain rrp6, hits give low values): 0.984
normalized growth (S. cerevisiae deletion strains, locus YOR061W, strain CKA2, hits give low values): 1.01
normalized growth (S. cerevisiae deletion strains, locus YOR069W, strain VPS5, hits give low values): 1.01
normalized growth (S. cerevisiae deletion strains, locus YOR070C, strain gyp1, hits give low values): 1
normalized growth (S. cerevisiae deletion strains, locus YOR080W, strain dia2, hits give low values): 1.02
normalized growth (S. cerevisiae deletion strains, locus YOR083W, strain WHI5, hits give low values): 1.02
normalized growth (S. cerevisiae deletion strains, locus YOR106W, strain vam3, hits give low values): 1
normalized growth (S. cerevisiae deletion strains, locus YOR136W, strain idh2, hits give low values): 0.993
normalized growth (S. cerevisiae deletion strains, locus YOR144C, strain elg1, hits give low values): 0.998
normalized growth (S. cerevisiae deletion strains, locus YOR184W, strain ser1, hits give low values): 0.976
normalized growth (S. cerevisiae deletion strains, locus YOR231W, strain MKK1, hits give low values): 0.963
normalized growth (S. cerevisiae deletion strains, locus YOR265W, strain rbl2, hits give low values): 1
normalized growth (S. cerevisiae deletion strains, locus YOR270C, strain vph1, hits give low values): 1.02
normalized growth (S. cerevisiae deletion strains, locus YOR290C, strain snf2, hits give low values): 1.01
normalized growth (S. cerevisiae deletion strains, locus YOR316C, strain cot1, hits give low values): 0.995
normalized growth (S. cerevisiae deletion strains, locus YPL051W, strain arl3, hits give low values): 0.97
normalized growth (S. cerevisiae deletion strains, locus YPL055C, strain LGE1, hits give low values): 0.96
normalized growth (S. cerevisiae deletion strains, locus YPL078C, strain atp4, hits give low values): 1.01
normalized growth (S. cerevisiae deletion strains, locus YPL106C, strain sse1, hits give low values): 1.02
normalized growth (S. cerevisiae deletion strains, locus YPL240C, strain hsp82, hits give low values): 1.01
normalized growth (S. cerevisiae deletion strains, locus YPL241C, strain CIN2, hits give low values): 1.03
normalized growth (S. cerevisiae deletion strains, locus YPL256C, strain CLN2, hits give low values): 0.965
normalized growth (S. cerevisiae deletion strains, locus YPR119W, strain clb2, hits give low values): 1
normalized growth (S. cerevisiae deletion strains, locus YPR141C, strain kar3, hits give low values): 1
normalized growth (S. cerevisiae deletion strains, locus YPR163C, strain tif3, hits give low values): 0.995
normalized growth (S. cerevisiae deletion strains, locus YPR167C, strain met16, hits give low values): 0.992
normalized growth (S. cerevisiae deletion strains, strain wtn01, hits give low values): 0.98
normalized growth (S. cerevisiae strains, strain wild type, hits give low values): 1.01
